Some structures have more than one record in an assay (separate samples or runs), and their calls can disagree. Active and inactive are the calls of the source. How the source made its calls: active means hit-call score of the fitted dose curve at least 0.9, where 1 is the maximum; inactive means score below 0.9.
How the values were obtained:
[1] = APR_HepG2_P-H2AX_72hr: Apredica 72-hour HepG2 Assay for H2AX Phosphorylation (AID 2282916); details: imaging, actives raise or lower the signal;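 further: phospho-histone H2A.x immunostain intensity per cell marking DNA damage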
How it was run: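 Human hepatoma HepG2 cells are dosed across ten concentrations (0.39 to 200 uM, 0.5% v/v DMSO) and incubated 72 hr. Phospho-histone H2A.x is then detected by antibody staining alongside c-Jun and Hoechst, and quantified by automated fluorescence imaging.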

[2] = APR_HepG2_MitoMembPot_72hr: Apredica 72-hour HepG2 Assay for Mitochondrial Membrane Potential (AID 2282917); details: imaging, actives raise or lower the signal
How it was run: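 Membrane potential read by MitoTracker Red CMXRos (250 nM, 30 min, pre-fixation) fluorescence imaging of HepG2 after 72 hr exposure. Ten concentrations, 0.39–200 uM, duplicate wells, 0.5% DMSO; fitted in both directions against DMSO baseline.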

[3] = APR_HepG2_MitoticArrest_72hr: Apredica 72-hour HepG2 Assay for Mitotic Arrest (AID 2282918); details: high-content imaging, actives raise or lower the signal
How it was run: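 Read-out is phospho-histone H3 immunofluorescence with Hoechst nuclear segmentation, imaged at 20x. Human HepG2 liver cells received ten concentrations (0.39–200 uM, final DMSO 0.5% v/v) for 72 hr before fixation. Gain or loss of signal was fitted relative to DMSO.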

[4] = APR_HepG2_MicrotubuleCSK_72hr: Apredica 72-hour HepG2 Assay for Microtubule CSK Stabilty (AID 2282919); details: HepG2 microtubule cytoskeleton, high-content imaging, actives raise or lower the signal
How it was run: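 High-content imaging of alpha-tubulin staining in fixed HepG2 cells after 72 hr treatment with ten concentrations from 0.39 to 200 uM (0.5% DMSO). Fitting was bidirectional against DMSO; taxol served as positive control.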

[5] = APR_HepG2_P-H2AX_24hr: Apredica 24-hour HepG2 Assay for H2AX Phosphorylation (AID 2282920); details: high-content imaging, actives raise or lower the signal
How it was run: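 HepG2, 24 hr, cpd 0.39–200 uM (10 conc, duplicate), DMSO 0.5% v/v final. Fix 3.7% formaldehyde, Triton X-100 permeabilize, anti-phospho-H2A.x 1:200 + Hoechst 2 ug/mL. Imaged, bidirectional fit vs DMSO.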

[6] = APR_HepG2_StressKinase_72hr: Apredica 72-hour HepG2 Assay for Stress Kinase (AID 2282921); details: HepG2 stress kinase (phospho-c-Jun) imaging, actives raise or lower the signal
How it was run: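 After a 72 h compound treatment spanning 0.39 to 200 uM, formaldehyde-fixed cells are labelled for phosphorylated c-Jun and nuclei, imaged by automated fluorescence microscopy, and activity is fitted in both directions relative to DMSO controls.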

[7] = APR_HepG2_StressKinase_24hr: Apredica 24-hour HepG2 Assay for Stress Kinase (AID 2282922); details: HepG2 stress kinase (phospho-c-Jun) imaging, actives raise or lower the signal
How it was run: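 High-content imaging of phospho-c-Jun immunofluorescence in fixed, permeabilized HepG2 cells after 24 h dosing. Ten concentrations, 0.39 to 200 uM, run in duplicate at 0.5% v/v DMSO; gain or loss of signal versus DMSO.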

[8] = APR_HepG2_p53Act_72hr: Apredica 72-hour HepG2 Assay for p53 Activation (AID 2282923); details: high-content imaging, actives raise or lower the signal;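 further: average cellular p53 protein immunofluorescence intensity in HepG2 cells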
How it was run: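 Imaging-based endpoint: after 72 hr compound exposure (up to 200 uM, 0.5% DMSO), fixed and permeabilized monolayers were labelled with anti-p53 antibody and imaged; signal change in either direction was fitted relative to DMSO controls.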

[9] = APR_HepG2_MitoMass_72hr: Apredica 72-hour HepG2 Assay for Mitochondrial Mass (AID 2282924); details: high-content imaging, actives raise or lower the signal;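 further: MitoTracker Red CMXRos stain intensity per cell imaged as mitochondrial mass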
How it was run: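 Readout is imaged MitoTracker Red (250 nM, 30 min, pre-fixation) signal, fitted bidirectionally against DMSO baseline. Human HepG2 liver cells received compound 0.39–200 uM in duplicate for 72 hr, final DMSO 0.5%.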

[10] = ATG_CRE_CIS: Attagene CIS-FACTORIAL HepG2 Assay for human cAMP Responsive Element (CRE) binding protein 3 (AID 2282926); details: HepG2 CRE cis-reporter, Attagene multiplexed mRNA; actives raise or lower the signal
How it was run: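 Assay format: transient reporter transfection of HepG2, 24 h treatment, total RNA isolation with DNase I step. Reporter abundance read by fluorescence after PCR and capillary separation; DMSO-normalised gain or loss fitting.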

[11] = target: CCAAT/enhancer-binding protein beta (Homo sapiens) (UniProt P17676); assay: ATG_C_EBP_CIS: Attagene CIS-FACTORIAL HepG2 Assay for human CCAAT/Enhancer Binding Protein (C/EBP) beta (AID 2282927); details: HepG2 Attagene cis-factorial transcription factor reporter; actives raise or lower the signal
How it was run: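 Endogenous transcription factor activity in human liver HepG2 cells is inferred from induction of a CEBPB-linked reporter mRNA. Exposure lasts 24 h; activity is fitted in both directions relative to DMSO.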

[12] = ATG_CMV_CIS: Attagene CIS-FACTORIAL HepG2 Assay for human CMV (Internal Marker) (AID 2282928); details: HepG2 CMV promoter reporter, transcription factor profiling; actives raise or lower the signal;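 further: endpoint acts as a background internal control marker rather than a target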
How it was run: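 Bidirectional fits against DMSO are applied to reporter mRNA, read by RT-PCR with capillary electrophoresis, from HepG2 cells exposed 24 h. The endpoint serves as an internal CMV background marker within the cis-factorial reporter panel.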

[13] = target: Aryl hydrocarbon receptor (Homo sapiens) (UniProt P35869); assay: ATG_Ahr_CIS: Attagene CIS-FACTORIAL HepG2 Assay for human Aryl Hydrocarbon Receptor (Ahr) (AID 2282930); details: HepG2 AhR cis-factorial reporter transcription; actives raise or lower the signal
How it was run: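 Transient MRTU transfection of HepG2 → 24 h compound exposure → total RNA, oligo(dT) RT → PCR, 6-FAM extension, HpaI cut → CE fluorescence. DMSO = baseline; bidirectional curve fit.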

[14] = ATG_AP_2_CIS: Attagene CIS-FACTORIAL HepG2 Assay for human Activator Protein 2 (AP-2) (AID 2282932); details: HepG2 AP-2 cis-reporter, Attagene transcription factor profiling; actives raise or lower the signal
How it was run: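 Endogenous transcription factor activity is reported through transfected multiplex reporter constructs in HepG2, after 24 h of compound exposure. Transcripts were quantified by RT-PCR and capillary electrophoresis of fluorescent fragments. Bidirectional fit against DMSO.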

[15] = ATG_BRE_CIS: Attagene CIS-FACTORIAL HepG2 Assay for human Bone Morphogenetic Protein (BMP) Response Element (BRE) (AID 2282933); details: HepG2 BMP response element reporter, Attagene transcription factor profiling; actives raise or lower the signal
How it was run: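 Fluorescence-labelled reporter cDNA fragments, separated by capillary electrophoresis, gave the signal for this component of a 52-readout multiplex. HepG2 cells were transfected, exposed to chemicals for 24 h, and compared with DMSO using bidirectional fitting.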

[16] = target: Retinoic acid receptor alpha (Homo sapiens) (UniProt P10276); assay: ATG_DR5_RAR_CIS: Attagene CIS-FACTORIAL HepG2 Assay for human Retinoic Acid Receptor Alpha (RARE), DR5 submotif (AID 2282934); details: HepG2 Attagene cis-factorial RARE DR5 reporter, mRNA; actives raise or lower the signal;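 on AC50: reporter responds to endogenous RAR alpha beta and gamma in HepG2 not RARA alone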
How it was run: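 Transient MRTU transfection of HepG2; 24 h compound treatment; TriZol RNA, oligo(dT) RT, PCR, FAM labelling, capillary electrophoresis. Bidirectional fit vs DMSO. Endogenous TF activity at DR5 RARE.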

[17] = ATG_DR4_LXR_CIS: Attagene CIS-FACTORIAL HepG2 Assay for human Liver X Receptor (LXR), DR4 submotif (AID 2282929); details: HepG2 Attagene DR4 cis-reporter, mRNA transcription; actives raise or lower the signal
How it was run: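 Fluorescence intensity of labelled reporter cDNA fragments, separated by capillary electrophoresis, gives the signal. HepG2 cells bearing cis-regulated reporter constructs were treated 24 h; activity fitted bidirectionally relative to DMSO negative control.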

[18] = APR_HepG2_NuclearSize_72hr: Apredica 72-hour HepG2 Assay for Nuclear Size (AID 2282925); details: high-content imaging, actives raise or lower the signal
How it was run: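 Nuclear size was read by high-content imaging of Hoechst 33342 stain after formaldehyde fixation. Compounds ran 72 h on HepG2 at 0.39 to 200 uM, with final DMSO 0.5% v/v. Curves fitted both directions relative to DMSO control.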

[19] = ATG_AP_1_CIS: Attagene CIS-FACTORIAL HepG2 Assay for human Activator Protein 1 (AP-1) (AID 2282931); details: HepG2 Attagene cis-factorial AP-1 reporter mRNA; actives raise or lower the signal
How it was run: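 Multiplexed HepG2 reporter assay, 24 h dosing. mRNA induction detected by RT-PCR plus capillary electrophoresis. Activity fitted in both directions against DMSO.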

Chain of Aryl hydrocarbon receptor (Homo sapiens) (P35869 whole entry, looked up): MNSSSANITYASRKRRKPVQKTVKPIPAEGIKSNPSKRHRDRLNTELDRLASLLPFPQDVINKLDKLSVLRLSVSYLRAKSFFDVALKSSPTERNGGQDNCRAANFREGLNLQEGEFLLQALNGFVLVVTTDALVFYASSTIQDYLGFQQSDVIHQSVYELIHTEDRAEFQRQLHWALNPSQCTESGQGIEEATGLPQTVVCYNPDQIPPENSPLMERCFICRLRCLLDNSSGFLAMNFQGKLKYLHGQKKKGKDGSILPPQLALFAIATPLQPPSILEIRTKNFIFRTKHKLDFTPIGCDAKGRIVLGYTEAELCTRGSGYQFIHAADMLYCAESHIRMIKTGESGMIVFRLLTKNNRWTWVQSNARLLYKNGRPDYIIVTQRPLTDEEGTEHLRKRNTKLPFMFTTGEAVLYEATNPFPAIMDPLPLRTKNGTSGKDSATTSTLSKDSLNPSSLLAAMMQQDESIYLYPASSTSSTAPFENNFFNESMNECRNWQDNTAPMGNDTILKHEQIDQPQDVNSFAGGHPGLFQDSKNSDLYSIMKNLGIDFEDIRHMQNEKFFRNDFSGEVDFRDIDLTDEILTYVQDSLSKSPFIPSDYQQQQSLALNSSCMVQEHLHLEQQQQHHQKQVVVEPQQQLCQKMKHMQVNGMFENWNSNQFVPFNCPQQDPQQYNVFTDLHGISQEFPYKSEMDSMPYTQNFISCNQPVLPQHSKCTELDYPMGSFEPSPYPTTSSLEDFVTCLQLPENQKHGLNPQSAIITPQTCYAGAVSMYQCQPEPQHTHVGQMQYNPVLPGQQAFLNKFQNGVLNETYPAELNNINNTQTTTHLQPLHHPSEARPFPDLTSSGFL
Chain of CCAAT/enhancer-binding protein beta (Homo sapiens) (P17676 whole entry, looked up): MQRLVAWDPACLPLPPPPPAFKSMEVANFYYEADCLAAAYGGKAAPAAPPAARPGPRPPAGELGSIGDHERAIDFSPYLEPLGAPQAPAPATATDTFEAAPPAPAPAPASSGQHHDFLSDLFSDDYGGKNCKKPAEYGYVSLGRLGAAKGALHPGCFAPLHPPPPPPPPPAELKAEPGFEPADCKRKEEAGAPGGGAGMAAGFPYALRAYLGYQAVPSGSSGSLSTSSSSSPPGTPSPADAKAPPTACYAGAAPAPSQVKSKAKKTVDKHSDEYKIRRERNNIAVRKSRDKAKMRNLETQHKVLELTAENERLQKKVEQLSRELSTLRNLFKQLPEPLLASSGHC
Chain of Retinoic acid receptor alpha (Homo sapiens) (P10276 whole entry, looked up): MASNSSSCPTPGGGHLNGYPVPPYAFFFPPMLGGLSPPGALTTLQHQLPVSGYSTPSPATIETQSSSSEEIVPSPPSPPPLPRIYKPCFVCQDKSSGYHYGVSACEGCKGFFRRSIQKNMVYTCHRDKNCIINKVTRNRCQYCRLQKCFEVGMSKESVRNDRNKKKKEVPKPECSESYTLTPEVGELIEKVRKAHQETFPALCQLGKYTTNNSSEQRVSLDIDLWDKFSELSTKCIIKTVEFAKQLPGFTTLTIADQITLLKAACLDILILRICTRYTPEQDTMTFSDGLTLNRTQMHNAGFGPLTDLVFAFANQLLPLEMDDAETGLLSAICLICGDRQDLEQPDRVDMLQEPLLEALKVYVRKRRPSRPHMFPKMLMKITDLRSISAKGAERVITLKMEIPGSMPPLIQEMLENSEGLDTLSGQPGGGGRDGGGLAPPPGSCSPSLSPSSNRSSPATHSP

SMILES: CCC(C)(C)C1CCC(O)CC1 (stereo not drawn)
- AC50 [1]: 112 µM (active)
- outcome [2]: inactive
- AC50 [3]: 102 µM (active)
- outcome [4]: inactive
- AC50 [5]: 114 µM (active)
- outcome [6]: inactive
- outcome [7]: inactive
- AC50 [8]: 105 µM (active)
- outcome [9]: inactive
- outcome [10]: inactive
- outcome [11]: inactive
- outcome [12]: inactive
- AC50 [13]: 48.2 µM (active)
- outcome [13]: inactive
- outcome [14]: inactive
- outcome [15]: inactive
- outcome [16]: inactive

SMILES: CCCOc1sc(C(=O)N2CCC(c3cc(CN)ccc3F)CC2)c(C)c1Br
- AC50 [1]: 22.7 µM (active)
- outcome [2]: inactive
- AC50 [3]: 5.79 µM (active)
- AC50 [4]: 6.58 µM (active)
- AC50 [5]: 4.23 µM (active)
- AC50 [6]: 32.1 µM (active)
- outcome [7]: inactive
- AC50 [8]: 47.1 µM (active)
- AC50 [9]: 44.5 µM (active)
- outcome [10]: inactive
- outcome [11]: inactive
- outcome [12]: inactive
- outcome [17]: inactive
- outcome [13]: inactive
- outcome [14]: inactive
- outcome [15]: inactive
- outcome [16]: inactive

SMILES: C[C@@H]1C[C@H]2[C@@H]3CCC4=CC(=O)C=C[C@]4(C)[C@@]3(F)[C@@H](O)C[C@]2(C)[C@@]1(O)C(=O)COP(=O)(O)O
- AC50 [1]: 1.09 µM (active)
- AC50 [2]: 45.1 µM (active)
- AC50 [3]: 1.12 µM (active)
- outcome [4]: inactive
- AC50 [5]: 16 µM (active)
- outcome [6]: inactive
- outcome [7]: inactive
- AC50 [8]: 1.45 µM (active)
- AC50 [9]: 5.23 µM (active)
- outcome [10]: inactive
- outcome [11]: inactive
- outcome [12]: inactive
- outcome [17]: inactive
- outcome [13]: inactive
- outcome [14]: inactive
- outcome [15]: inactive

SMILES: Cc1cc(C)c(O)c(C)c1
- outcome [1]: inactive
- outcome [2]: inactive
- outcome [3]: inactive
- outcome [4]: inactive
- outcome [5]: inactive
- outcome [6]: inactive
- outcome [7]: inactive
- outcome [8]: inactive
- outcome [9]: inactive
- outcome [18]: inactive
- outcome [10]: inactive
- outcome [11]: inactive
- AC50 [12]: 100 µM (active)
- outcome [13]: inactive
- outcome [19]: inactive
- outcome [14]: inactive
- outcome [15]: inactive
- AC50 [16]: 100 µM (active)

SMILES: COC(=O)CCCCC(=O)OC
- outcome [1]: inactive
- outcome [2]: inactive
- outcome [3]: inactive
- outcome [4]: inactive
- outcome [5]: inactive
- outcome [6]: inactive
- outcome [7]: inactive
- outcome [8]: inactive
- outcome [9]: inactive
- outcome [10]: inactive
- outcome [11]: inactive
- outcome [12]: inactive
- outcome [17]: inactive
- outcome [13]: inactive
- outcome [19]: inactive
- outcome [14]: inactive
- outcome [15]: inactive
- outcome [16]: inactive

SMILES: COc1ccc([N+](=O)[O-])cc1N
- outcome [1]: inactive
- outcome [2]: inactive
- outcome [3]: inactive
- outcome [4]: inactive
- outcome [5]: inactive
- outcome [6]: inactive
- outcome [7]: inactive
- outcome [8]: inactive
- outcome [9]: inactive
- outcome [10]: inactive
- outcome [11]: inactive
- outcome [12]: inactive
- outcome [13]: inactive
- outcome [19]: inactive
- outcome [14]: inactive
- outcome [15]: inactive
- outcome [16]: inactive
